Shown are actives, neighbours in structure and some others; about 7.4% of the full set was active somewhere.
ELG1 genotox – qHTS screen for small molecules that induce genotoxicity in human embryonic kidney (HEK293T) cells expressing luciferase-tagged ELG1. HEK293T ELG1-luciferase reporter, luminescence, 16 h. Potency, µM (doses to about 46 µM), for inactives: at the highest dose activity change, positive = activation, actives largely listed as activators. actives 1.3% (n = 330,000). AID 504466, 2011; also: % of control where 0% means no effect; nearly all actives have a fitted effect of over 60% in size
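Cells (2,000/well) expressing the ELG1-luciferase fusion are dosed by pin tool and kept 16 hr at 37 °C, 5% CO2. Signal comes from ONE-Glo luciferase reagent after 30 min at room temperature.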
Rab9 promoter act – qHTS Assay for Rab9 Promoter Activators. Huh7 Rab9 promoter-luciferase reporter, luminescence, 24 h. Potency, µM (series often up to 9.22 µM), for inactives: top-dose activation, negative = inhibition, most hits filed as activators. actives 2.8% (n = 320,000). AID 485297, 2010; also: % of control where 0% means no effect; nearly all actives have a fitted effect of over 60% in size
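Steps: seed 1500 Huh7 Rab9-luc cells per well, rest 2 h at 37 °C; add compound in DMSO; incubate 24 h; add luciferase reagent, 10 min ambient; read luminescence.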
FLuc counter – qHTS profiling assay for firefly luciferase inhibitor/activator using purifed enzyme and Km concentrations of substrates (counterscreen for miR-21 project); Luciferin 4-monooxygenase (Photinus pyralis), P08659; purified FLuc, Km substrates, luminescence inhibition; Potency, µM (highest dose often 57.5 µM), for inactives: at the highest dose activity change, negative = inhibition, most hits filed as inhibitors; actives 6.9% (n = 360,000);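 also: plate controls were vehicle for no effect and reference inhibitor for full effect; nearly all actives have a fitted effect of over 55% in size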
Target sequence (P08659 whole entry, looked up): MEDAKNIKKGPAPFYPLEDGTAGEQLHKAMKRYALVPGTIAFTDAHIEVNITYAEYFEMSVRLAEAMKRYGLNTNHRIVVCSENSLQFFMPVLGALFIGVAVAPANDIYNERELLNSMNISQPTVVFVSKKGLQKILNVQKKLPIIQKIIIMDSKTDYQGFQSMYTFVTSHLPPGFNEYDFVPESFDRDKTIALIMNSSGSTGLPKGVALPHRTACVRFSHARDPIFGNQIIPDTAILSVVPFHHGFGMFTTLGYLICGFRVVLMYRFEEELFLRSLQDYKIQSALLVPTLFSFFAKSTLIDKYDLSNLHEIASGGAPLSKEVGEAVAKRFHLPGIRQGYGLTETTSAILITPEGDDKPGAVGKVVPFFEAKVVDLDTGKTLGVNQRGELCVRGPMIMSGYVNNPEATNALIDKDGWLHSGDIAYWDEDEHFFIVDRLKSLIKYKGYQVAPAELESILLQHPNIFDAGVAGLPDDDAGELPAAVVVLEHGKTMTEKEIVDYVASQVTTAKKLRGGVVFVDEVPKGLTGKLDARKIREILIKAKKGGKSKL
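Purified P. pyralis luciferase, 10 nM final, with Km-level 10 uM D-luciferin and 10 uM ATP in 50 mM Tris acetate pH 7.5, 10 mM Mg acetate, 0.01% Tween-20, 0.05% BSA; 6-point qHTS titration about 60 µM downward; luminescence read.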
SMN2 splice enh – qHTS Assay for Enhancers of SMN2 Splice Variant Expression; actives 2.8% (n = 210,000); Potency, µM (series often up to 46.1 µM), inactives show at the top dose activity change, positive = activation, hits mostly activators; HEK293 SMN2-luciferase splicing reporter, luminescence, 30-36 h; AID 1458, 2008; also: % of control where 0% means no effect; nearly all actives have a fitted effect of over 55% in size
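qHTS luciferase splicing reporter: luminescence rises when SMN2 exon 7 is included in transfected HEK293 cells. Compound exposure lasted 30-36 h at 37C, with 4.5 mM final sodium butyrate as control, followed by a ONE-Glo read.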
NPC1 promoter act – qHTS Assay for NPC1 Promoter Activators | AID 485313, 2010 | actives 2.4% (n = 320,000) | Potency, µM (top dose mostly 9.22 µM), inactives show at the highest dose activation, hits mostly activators | Huh7 NPC1 promoter luciferase reporter, 24 h; also: % of control where 0% means no effect; nearly all actives have a fitted effect of over 60% in size
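Huh7 cells stably carrying NPC1 promoter–luciferase, plated in Opti-MEM with 10% FBS for 2 h, were exposed to compound in DMSO for 24 h at 37 °C; luciferase reagent was added for 10 min and luminescence read.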
p53 reactivator – qHTS assay for re-activators of p53 using a Luc reporter; H1299 p53-A138V BP100-luciferase reporter, luminescence, 24 h; Potency, µM (doses to about 92.2 µM), for the others: at the top dose activity change, positive = activation, usual class: activators; actives 0.063% (n = 320,000); AID 504706, 2011; also: % of control where 0% means no effect; nearly all actives have a fitted effect of over 45% in size
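p53-null H1299 cells stably carrying temperature-sensitive p53-A138V and a BP100-luciferase reporter were pinned with compounds (4-point, 1:5 series) and held 24 hrs at 37 deg C. Luminescence was read 10 min after detection reagent.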
An asterisk follows results filed as active; [ ] = dose if it differs, or a comment. Calls follow the shape of the dose curve; as a rule, active = well fitted curve in the direction sought with a large enough effect; inconclusive = small, poorly fitted or top-dose-only effect, or another doubt; inactive = no such curve, though single readings can be large; an effect the other way counts as inactive or inconclusive. Potency is read from the fitted curve at half-maximal effect.

Screening CCCOc1ncnc2c1sc1nc3c(cc12)COC(C)(C)C3 returned ELG1 genotox inconclusive, Rab9 promoter act inconclusive, FLuc counter inconclusive, NPC1 promoter act 29.7% and p53 reactivator 8.7%.
`CCc1ccc2oc(-c3cc(NC(=O)c4cccnc4)cc(C)c3O)nc2c1` gave FLuc counter 0.849µM* and SMN2 splice enh 11.6%.
`CCOc1ccc(NC(=O)c2ccc(OC)cc2)cc1` gave ELG1 genotox 15.9%, Rab9 promoter act 20.1%[1.84 µM], FLuc counter inconclusive, SMN2 splice enh 12.6%, NPC1 promoter act inconclusive and p53 reactivator inconclusive.
For Cc1nnc(SCc2cnc(-c3ccc(C(C)C)cc3)s2)n1C the results were ELG1 genotox inconclusive, Rab9 promoter act 2µM*, FLuc counter 0.301µM*, SMN2 splice enh inconclusive, NPC1 promoter act 1.58µM* and p53 reactivator inconclusive.
For COC(=O)c1cc(Nc2nc3ccccc3nc2NS(=O)(=O)c2ccc(C)cc2)ccc1Cl the results were FLuc counter 19µM* and SMN2 splice enh -1.8%.
`O=C(Nc1ccc2c(c1)N(S(=O)(=O)c1cccs1)CCC2)c1c(F)cccc1F` gave ELG1 genotox 4.1%, Rab9 promoter act -4.5%, FLuc counter 0.5%, NPC1 promoter act -0.7% and p53 reactivator -3.6%.
Brc1ccccc1OCCOc1cccc2cccnc12 was read as ELG1 genotox 10.7%, Rab9 promoter act -3.2%, FLuc counter 12µM*, SMN2 splice enh inconclusive, NPC1 promoter act -2.9% and p53 reactivator 10.6%.
Cc1ccccc1Nc1nc(-c2ccccc2)c(C(=O)Nc2cccnc2)s1 was read as ELG1 genotox -2.2%, Rab9 promoter act 2.3%, FLuc counter 15.1µM*, SMN2 splice enh 4.1%, NPC1 promoter act 0.0% and p53 reactivator -12.6%.
`COc1ccc(-n2c(=O)c3c4c(sc3n(Cc3ccccc3)c2=O)CN(C(C)=O)CC4)cc1OC` gave FLuc counter -7.4% and SMN2 splice enh 21.8%.
COCCCNC(=O)c1ccc(Cn2c(SCc3cccc(C)c3)nc3cccnc32)cc1 was read as FLuc counter 10.7µM*.
Screening Cc1ccc(CNC(=O)c2cc(C)nc3c2c(C)nn3-c2ccc(C)cc2)cc1 returned FLuc counter 0.8%.
`COc1ccc(C(=O)COC(=O)c2cccnc2Cl)c(OC)c1` gave ELG1 genotox 20.6µM*, Rab9 promoter act 2.24µM*, FLuc counter 10.7µM*, SMN2 splice enh -0.5%, NPC1 promoter act 21.4% and p53 reactivator inconclusive.
Clc1cccc(-c2ccc(C=Nc3ccc(N4CCOCC4)cc3)o2)c1 was read as ELG1 genotox 3.1%, Rab9 promoter act -11.4%, FLuc counter 10.7µM*, SMN2 splice enh -28.2%, NPC1 promoter act 3.1% and p53 reactivator -2.5%.
CCN1CCN(c2ccc(N=Cc3ccc(O)cc3O)cc2)CC1 was read as ELG1 genotox -0.4%, Rab9 promoter act -5.1%, FLuc counter 16.9µM*, SMN2 splice enh -9.0%, NPC1 promoter act 1.2% and p53 reactivator 3.0%.
`C#Cc1ccc(CN2CCN(CCCc3ccccc3)C(CCO)C2)cc1` (stereo not given) gave ELG1 genotox -5.0%, Rab9 promoter act 4.3%, FLuc counter 4.7% and NPC1 promoter act 1.2%.
O=C(Cc1c[nH]c2ccccc12)NCc1ccc(Cl)cc1 was read as ELG1 genotox 1.1%, Rab9 promoter act -1.5%, FLuc counter inconclusive, SMN2 splice enh 0.4%, NPC1 promoter act 1.3% and p53 reactivator 15.6%.
For O=C(N/N=C/c1cccc2nccnc12)c1ccccc1O the results were ELG1 genotox 12.5%, Rab9 promoter act 3.2%, FLuc counter 10.7µM*, NPC1 promoter act -7.4% and p53 reactivator inconclusive.
Screening CCCCOc1ccccc1C(=O)Nc1nonc1-c1ccccc1 returned FLuc counter inconclusive and SMN2 splice enh -24.5%.
Cc1sc2nc(-c3ccccc3)[nH]c(=O)c2c1-c1ccccc1 was read as ELG1 genotox 5.6%, Rab9 promoter act -2.0%, FLuc counter -6.0%, SMN2 splice enh 0.1%, NPC1 promoter act -2.6% and p53 reactivator -13.8%.
`C=CCN1C(=O)c2ccccc2Sc2ccc(C(=O)NCC(OC)OC)cc21` gave ELG1 genotox -1.1%, Rab9 promoter act -2.0%, FLuc counter 1.3%, NPC1 promoter act 5.2% and p53 reactivator -5.6%.
COC(=O)C1(Cc2ccccc2)C2c3cc(C(=O)N4CCCC4)n(Cc4ccc(OC(F)(F)F)cc4)c3CC2CN1C(=O)c1ccccc1 (stereo not given) was read as SMN2 splice enh -45.9%.
For O=C(Nc1cccc(-c2nc3ccccc3o2)c1)c1cccnc1 the results were ELG1 genotox -6.4%, Rab9 promoter act -0.9%, FLuc counter inconclusive, SMN2 splice enh -35.4%, NPC1 promoter act -0.8% and p53 reactivator -0.8%.
`O=C(CN1C(=O)NC(Cc2c[nH]c3ccccc23)C1=O)Nc1ccc(F)cc1F` (stereo not given) gave ELG1 genotox 1.4% and p53 reactivator -10.0%.
Screening O=C(NNC(=S)Nc1ccccc1)c1cc(-c2cccnc2)nc2ccccc12 returned ELG1 genotox -3.1%, Rab9 promoter act 15.7%, FLuc counter 13.5µM*, SMN2 splice enh 22.1%, NPC1 promoter act -1.0% and p53 reactivator -0.2%.
`CC(=O)c1ccc(NC(=O)CSc2nc(N3CCOCC3)nc(N3CCOCC3)n2)cc1` gave ELG1 genotox 18.3µM*, Rab9 promoter act 24.5%, FLuc counter -16.8%, NPC1 promoter act 27.8% and p53 reactivator 14.1%.
Screening CNc1nc(-c2ccc([N+](=O)[O-])cc2)cs1 returned ELG1 genotox 2.9%, Rab9 promoter act inconclusive, FLuc counter 12µM*, SMN2 splice enh 5.8%, NPC1 promoter act inconclusive and p53 reactivator 19.4%.
Screening COc1ccc(C(=O)/C=C(\C)Nc2ccc(NC(C)=O)cc2)cc1 returned ELG1 genotox 3.7%, Rab9 promoter act 2.82µM*, FLuc counter inconclusive, SMN2 splice enh -16.8%, NPC1 promoter act inconclusive and p53 reactivator 11.0%.
